According to PubChem BioAssay AID2284163 (EPA ToxCast):
Calls of active or inactive are those of the source. The calls were made as follows: active = hit-call score of the fitted dose curve at least 0.9, where 1 is the maximum; inactive = score below 0.9.

These molecules were tested against Oxytocin receptor (Homo sapiens) (UniProt P30559) (assay: ERF_FR_GPCR_hOXTR: Eurofins (ERF) G Protein-Coupled Receptor (GPCR) Radioligand Binding LeadHunter Assay for human Vasopressin / Oxytocin Receptor OT Agonism).
Oxytocin receptor (Homo sapiens), sequence (P30559 whole entry, looked up): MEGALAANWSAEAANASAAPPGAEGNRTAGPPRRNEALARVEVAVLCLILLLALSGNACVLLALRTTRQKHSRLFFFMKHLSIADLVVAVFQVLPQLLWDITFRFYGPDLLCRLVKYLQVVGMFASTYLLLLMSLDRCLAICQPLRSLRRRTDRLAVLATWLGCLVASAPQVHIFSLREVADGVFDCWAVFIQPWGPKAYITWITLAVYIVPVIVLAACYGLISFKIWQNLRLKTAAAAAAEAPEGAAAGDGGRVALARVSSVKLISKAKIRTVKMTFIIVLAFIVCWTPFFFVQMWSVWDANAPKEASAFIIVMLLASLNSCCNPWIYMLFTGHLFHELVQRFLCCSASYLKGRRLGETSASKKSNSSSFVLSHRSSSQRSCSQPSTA
Protocol: ERF_FR_GPCR_hOXTR is a biochemical, single-readout assay that uses extracted gene-proteins in a cell-free assay. Measurements were taken 2 hour after chemical dosing in a 96-well plate. See OT Human Vasopressin / Oxytocin GPCR Binding (Agonist Radioligand) Assay, Cerep.ERF_FR_GPCR_hOXTR is an assay component calculated from the ERF_FR_GPCR_hOXTR assay. It is designed to measure radioligand binding using a type of binding reporter as detected by scintillation counting with radiometry technology.Data from the assay component ERF_FR_GPCR_hOXTR was analyzed at the assay endpoint, ERF_FR_GPCR_hOXTR, in the positive analysis fitting direction relative to DMSO as the negative control and baseline of activity. Using a type of binding reporter, gain-of-signal activity can be used to understand changes in binding as they relate to gene OXTR. To generalize the intended target to other relatable targets, this assay endpoint is annotated to the gpcr intended target family, where the subfamily is vasopressin and oxytocin.
Human cells are incubated for 60 minutes at room temprature with [3H] Oxytocin ligand (0.8 nM) and OXYTOCIN as control inhibitor. Test Sample Requirements: Minimum for 1) Screen: 60 ul of 10 mM stock -OR- 1 mg (pre-weighed) for 10 uM final testing. 2) Dose Response: 90 ul of 10 mM stock -OR- 1 mg (pre-weighed) for a top concentration at 10 uM.

SMILES | outcome
CCCCC[C@H](O)CC(=O)CCc1ccc(O)c(OC)c1 | inactive
